Data from PubChem BioAssay (NCI).
About 83,000 compounds went through this panel and 20% of them were active in at least one assay; those are over-represented in the sample as a whole.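 Single-concentration screen, 48 h exposure, 96-well plates. Endpoint: percent growth. Below 10 = active.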 Activity calls are given as the source filed them.

How the values were obtained:
Assay in all cases: NCI-60 one-dose screen, 48 h (100 = growth as untreated, 0 = no growth, -100 = all killed)
Conditions in all cases: 10 µM unless noted
[1] = tested on: SK-MEL-2 melanoma
[2] = tested on: EKVX NSCLC
[3] = tested on: SN12C renal
[4] = tested on: UO-31 renal
[5] = tested on: TK-10 renal
[6] = tested on: ACHN renal
[7] = tested on: CAKI-1 renal
[8] = tested on: A498 renal
[9] = tested on: CCRF-CEM leukemia
[10] = tested on: MOLT-4 leukemia

Measured: growth

CC(C)Sc1nc(-c2ccccc2)c(C#N)c(N2CCOCC2)n1
inactive: [1] 128% | [2] 69.8% | [3] 28.1% | [4] 17.9% | [5] 106% | [7] 52.1% | [8] 65.6% | [9] 75.3% | [10] 93.5%
active: [6] -6.39%

O=S(=O)(Oc1ccc(-c2cn3ccoc3n2)cc1)c1cccc(C(F)(F)F)c1
inactive: [1] 104% | [2] 102% | [3] 96.2% | [4] 93.1% | [5] 85.4% | [6] 102% | [7] 86.9% | [8] 88.8% | [9] 106% | [10] 103%

C=C(C)[C@@H]1CC[C@]2(C(=O)N3CCN(C)CC3)CC[C@]3(C)[C@H](CC[C@@H]4[C@@]5(C)CC[C@H](OP(=O)(OCC)OCC)C(C)(C)[C@@H]5CC[C@]43C)[C@@H]12
inactive: [1] 106% | [2] 72.8% | [3] 84.7% | [4] 60.8% | [5] 108% | [6] 83.6% | [7] 61.2% | [8] 96.4% | [9] 35.4% | [10] 36.3%

Cn1cc(-c2cc3ncnc(Nc4ccc(NC(=O)Nc5cc(C(C)(C)C)on5)cc4)c3s2)cn1
inactive: [2] 48.2% | [3] 18.8% | [4] 41.7% | [5] 62.5% | [6] 27.1% | [7] 14.5% | [8] 16.4% | [9] 22.2% | [10] 14.3%
active: [1] -9.06%

O=C(/C=C/c1cc(Cl)ccc1Cl)Nc1ncc(Cc2ccc(Cl)cc2)s1
active: [3] 9.91% | [6] 3.59% | [7] 2.37% | [8] -32.8%
inactive: [1] 24.4% | [2] 30.2% | [4] 19.3% | [5] 34.1% | [9] 11.1% | [10] 15.2%

CCC1=Cc2c(OC)cccc2OC12C=Cc1c(OC)cccc1O2 (stereo not given)
inactive: [1] 65.8% | [2] 52.4% | [3] 42% | [4] 39.8% | [5] 101% | [6] 35.9% | [7] 28.4% | [9] 16.2% | [10] 15.8%
active: [8] 6.92%

Cc1cc(=O)[nH]c(O)c1C#N
inactive: [1] 116% | [2] 94.3% | [3] 102% | [4] 84.3% | [5] 107% | [6] 99.5% | [7] 90.6% | [8] 104% | [9] 99.6% | [10] 100%

CC[C@]12C=CCN3CC[C@]4(C(=C(C(=O)OC)C1)Nc1cc5c(cc14)[C@@H]1[C@H](O5)[C@@H](O)[C@@]4(CC)CC(C(=O)OC)=C5Nc6cc(O)ccc6[C@@]56CCN1C46)C32 (stereo not given in full)
active: [4] 4.9% | [5] -9.16% | [6] -14.3% | [7] -7.67% | [8] -71.8% | [9] 6.81% | [10] 8.51%
inactive: [1] 16.1% | [2] 16.3% | [3] 13.8%

CCOC(=O)c1cccc(NC2=C(Cl)C(=O)c3nc(C)ccc3C2=O)c1
inactive: [1] 105% | [2] 92.1% | [3] 95.5% | [4] 93.1% | [5] 119% | [6] 96.1% | [7] 108% | [8] 88.8% | [9] 15% | [10] 48.5%

Nc1nc(=O)n([C@H]2C[C@H](O)[C@@H](CO)O2)cc1C=O
active: [3] -19.5%
inactive: [1] 109% | [2] 112% | [4] 101% | [5] 108% | [6] 107% | [7] 82.1% | [8] 121% | [9] 57.7% | [10] 92%

CN(C)c1ccc(-c2cc(-c3c[nH]c4ccccc34)nc(N)c2C#N)cc1
active: [1] -0.536% | [8] -0.675%
inactive: [2] 61.8% | [3] 43.1% | [4] 44.6% | [5] 72.9% | [6] 47.1% | [7] 24.1% | [9] 30% | [10] 35.4%

CCCCCC[n+]1ccc(SCC(=O)n2ccc3ccccc32)c2ccccc21
inactive: [1] 94.3% | [2] 83.8% | [3] 88.8% | [4] 68.6% | [5] 108% | [6] 87.2% | [7] 78.4% | [8] 115% | [9] 77.3% | [10] 79.4%

CNc1sc(S(=O)(=O)NC)nc1S(=O)(=O)c1ccc(C)cc1
inactive: [1] 103% | [2] 95.2% | [3] 101% | [4] 77.7% | [5] 95.5% | [6] 101% | [7] 91.9% | [8] 93.1% | [9] 104% | [10] 100%

O=C1[C@@H]2Cc3c([nH]c4ccccc34)[C@H](c3ccc(Br)cc3)N2C(=O)CN1C1CCN(Cc2c(Cl)cccc2Cl)CC1
inactive: [1] 99.8% | [2] 88.4% | [3] 92.5% | [4] 67.7% | [5] 132% | [6] 91.2% | [7] 67.6% | [8] 103% | [9] 88.8% | [10] 65.9%

Cc1ccccc1Nc1nc(SC(C)C)nc(-c2ccccc2)c1C#N
inactive: [1] 130% | [2] 73.2% | [3] 12.1% | [5] 61.1% | [6] 13.4% | [7] 38.4% | [8] 53.5% | [9] 80.9% | [10] 90.2%
active: [4] -40.2%

COC(=O)c1cccc(NC2=C(Cl)C(=O)c3nc(C)ccc3C2=O)c1
inactive: [1] 101% | [2] 54.3% | [3] 93.1% | [4] 48.5% | [5] 128% | [7] 103% | [8] 71% | [10] 19.7%
active: [6] 0.427% | [9] 5.63%

CCN(CC)CCOc1ccc(C(=C(c2ccccc2)C2CCCC2)c2ccc(OCCN(CC)CC)cc2)cc1
active: [1] 6.57% | [3] 6.33% | [9] 8.31% | [10] 0.859%
inactive: [2] 48.4% | [4] 86.5% | [5] 74.3% | [6] 95.3% | [7] 94.2% | [8] 96.5%

O=C1C(SCc2ccccc2)=C(Cl)CN1c1ccccc1
active: [4] -90.8%
inactive: [1] 110% | [2] 97.9% | [3] 95.7% | [5] 136% | [6] 94.7% | [7] 80.9% | [8] 94.3% | [9] 86.1% | [10] 84.3%

CCOC(=O)c1c(NC(=O)c2cccc(C(F)(F)F)c2)sc2c3c(ccc12)OCN(C)C3
active: [3] -66.2% | [6] -91.9% | [9] -39.5% | [10] -48.5%
inactive: [1] 98.8% | [2] 36.9% | [4] 31.8% | [5] 126% | [7] 44.8% | [8] 84.3%

O=C(CCCCCCN1CC(=O)N2[C@@H](c3cccs3)c3[nH]c4ccccc4c3C[C@H]2C1=O)NO
inactive: [1] 77.8% | [2] 92.2% | [3] 93.8% | [4] 82.7% | [5] 85.5% | [6] 96.7% | [7] 88.5% | [8] 87.3% | [9] 24.2% | [10] 19.3%

O=C(CCl)Nc1ccc(NC(=O)c2cc(Cl)ccc2O)c(Cl)c1
active: [9] 9.8%
inactive: [1] 92% | [2] 95.9% | [3] 68.4% | [4] 54.7% | [5] 129% | [6] 85.8% | [7] 59.2% | [8] 100% | [10] 25.7%

CNC(=O)c1cc(N2CCc3cc(NC(=O)Nc4ccc(N5CCN(C)CC5)c(C(F)(F)F)c4)ccc32)ccn1
inactive: [1] 99.4% | [2] 82.3% | [3] 100% | [4] 88.7% | [5] 134% | [6] 85.6% | [7] 79.9% | [8] 76.9% | [10] 17.3%
active: [9] 5.44%

NCCNC(=O)c1cccc(COc2ccccc2NC(=O)c2cc(Cl)c(Cl)[nH]2)c1
inactive: [1] 106% | [2] 94.4% | [3] 100% | [4] 92.2% | [5] 94.2% | [6] 100% | [7] 81.9% | [8] 81.5% | [9] 85.8% | [10] 89.5%

NNc1nnc2nc(Nc3ccccc3)nc(Nc3ccc(S(N)(=O)=O)cc3)n12
inactive: [1] 111% | [2] 99.4% | [3] 98.8% | [4] 82.2% | [5] 106% | [6] 106% | [7] 94.5% | [8] 102% | [9] 92.5% | [10] 105%

CC(=C(c1ccc(OCCN(C)C)cc1)c1ccc(OCCN(C)C)cc1)c1ccc(Cl)cc1
active: [1] -59.4% | [2] -12.9% | [3] -33.3% | [4] -64.8% | [5] -72.4% | [6] -80.4% | [7] -81.5% | [8] -76.1% | [9] -45.2% | [10] -49.7%

Fc1ccc2nc(-c3cnn4cccnc34)sc2c1
inactive: [1] 119% | [2] 61.8% | [3] 90.2% | [4] 46.8% | [5] 123% | [6] 78.9% | [7] 68.9% | [8] 89.7% | [9] 102% | [10] 80.3%

CC(Nc1c(C#N)cnc2ccc(-c3cncc(-c4n[nH]c(=O)o4)c3)cc12)c1ccccc1 (stereo not given)
inactive: [3] 11% | [9] 19.6%
active: [1] -34% | [2] -12% | [4] 1.27% | [5] -23.8% | [6] 9.24% | [7] 4.01% | [8] -6.1% | [10] 8.04%
